From PubChem BioAssay AID1159580 (chemical genetic matrix, 2015)
Values joined by “and” are separate entries in the source; they are usually repeats but may differ in a detail not shown here. Equal entries are not always repeated. The campaign covered roughly 5,500 compounds. About 2,000 (36%) were called active. Roughly 18% stayed inconclusive and do not appear here. Cut-off read from the data, not from the text of the source: active = normalized growth mostly below about 0.91 (no sharp cut-off); inconclusive = no clear call, values can overlap the other calls; inactive = mostly above about 0.92. Some of the results follow.

Experiment: chemical genetic growth profiling, strain panel (AID 1159580);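 note: tested at 20 µM; growth read once vehicle control cultures reached saturation at 30 °C; 1 = growth at the plate median or of vehicle wells; lower values mean less growth of the strain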
Conditions: S. cerevisiae deletion strains, growth OD

Measured: normalized growth

CC[C@H]1OC(=O)[C@H](C)[C@@H](O[C@H]2C[C@@](C)(OC)[C@@H](O)[C@H](C)O2)[C@H](C)[C@@H](O[C@@H]2O[C@H](C)C[C@H](N(C)C)[C@H]2O)[C@](C)(O)C[C@@H](C)/C(=N/OCOCCOC)[C@H](C)[C@@H](O)[C@]1(C)O
inactive: locus YAL021C, strain ccr4, hits give low values 1.03 | locus YAL026C, strain drs2, hits give low values 1.02 | locus YAL030W, strain snc1, hits give low values 0.998 | locus YBL061C, strain skt5, hits give low values 1.01 | locus YBR009C, strain hhf1, hits give low values 0.998 | locus YBR021W, strain FUR4, hits give low values 1.02 | locus YBR023C, strain chs3, hits give low values 1.01 | locus YBR171W, strain sec66, hits give low values 1.03 | locus YBR229C, strain ROT2, hits give low values 1.01 | locus YBR231C, strain swc5, hits give low values 1.01 | locus YBR279W, strain paf1, hits give low values 1 | locus YCL011C, strain gbp2, hits give low values 1.01 | locus YCL016C, strain dcc1, hits give low values 1 | locus YCL029C, strain bik1, hits give low values 0.988 | locus YCL069W, strain vba3, hits give low values 1.02 | locus YCR088W, strain abp1, hits give low values 1.01 | locus YDL005C, strain med2, hits give low values 1.01 | locus YDL035C, strain GPR1, hits give low values 1.01 | locus YDL040C, strain nat1, hits give low values 1.01 | locus YDL074C, strain BRE1, hits give low values 0.975 | locus YDL101C, strain DUN1, hits give low values 0.991 | locus YDL134C, strain PPH21, hits give low values 1.01 | locus YDL185W, strain tfp1, hits give low values 1 | locus YDL192W, strain arf1, hits give low values 1.01 | locus YDR001C, strain nth1, hits give low values 1.01 | locus YDR069C, strain doa4, hits give low values 1.03 | locus YDR101C, strain arx1, hits give low values 0.994 | locus YDR137W, strain rgp1, hits give low values 0.969 | locus YDR159W, strain sac3, hits give low values 0.996 | locus YDR162C, strain NBP2, hits give low values 1.01 | locus YDR195W, strain ref2 0.994 | locus YDR297W, strain sur2, hits give low values 1.02 | locus YDR318W, strain mcm21, hits give low values 0.995 | locus YDR334W, strain swr1, hits give low values 1.01 | locus YDR335W, strain msn5, hits give low values 1.01 | locus YDR388W, hits give low values 0.999 | locus YDR392W, strain spt3, hits give low values 0.949 | locus YDR502C, strain sam2, hits give low values 1.01 | locus YEL003W, strain gim4, hits give low values 1.02 | locus YEL037C, strain rad23, hits give low values 1.02 | locus YEL061C, strain CIN8 (second series), hits give low values 1 | locus YEL061C, strain CIN8, hits give low values 1 | locus YER015W, strain faa2, hits give low values 1.01 | locus YER016W, strain bim1, hits give low values 0.995 | locus YER110C, hits give low values 1 | locus YER111C, strain swi4, hits give low values 1.01 | locus YER155C, strain BEM2 (second series), hits give low values 0.897 | locus YER155C, strain BEM2, hits give low values 1 | locus YER167W, strain BCK2, hits give low values 1 | locus YFR010W, strain ubp6, hits give low values 1.02 | locus YGL078C, strain dbp3, hits give low values 1 | locus YGL086W, strain mad1, hits give low values 1 | locus YGL167C, strain pmr1, hits give low values 1 | locus YGL173C, strain kem1, hits give low values 1.02 | locus YGL227W, strain vid30, hits give low values 1.03 | locus YGL240W, strain doc1, hits give low values 1.02 | locus YGL248W, strain PDE1, hits give low values 0.993 | locus YGL253W, strain hxk2, hits give low values 1.01 | locus YGR135W, strain pre9, hits give low values 1.04 | locus YGR229C, strain SMI1, hits give low values 1.01 | locus YHR013C, strain ard1, hits give low values 0.983 | locus YHR027C, strain rpn1, hits give low values 0.999 | locus YHR030C, strain SLT2, hits give low values 1.01 and 0.997 | locus YHR079C, strain IRE1 (second series), hits give low values 0.98 | locus YHR079C, strain IRE1, hits give low values 0.985 | locus YHR094C, strain hxt1, hits give low values 0.987 | locus YHR129C, strain ARP1, hits give low values 1.01 | locus YHR142W, strain chs7, hits give low values 1.02 | locus YHR200W, strain rpn10, hits give low values 1.01 | locus YIL066C, strain RNR3, hits give low values 0.983 | locus YIL073C, strain SPO22, hits give low values 1.07 | locus YIL125W, strain kgd1, hits give low values 1 | locus YIR030C, strain dcg1, hits give low values 0.997 | locus YJL092W, strain hpr5, hits give low values 1.01 | locus YJL095W, strain BCK1 (second series), hits give low values 1.01 | locus YJL095W, strain BCK1, hits give low values 0.97 and 0.99 | locus YJL115W, strain asf1, hits give low values 1.04 | locus YJL129C, strain trk1, hits give low values 1.02 | locus YJL134W, strain LCB3, hits give low values 1 | locus YJL154C, strain vps35, hits give low values 1.01 | locus YJL164C, strain tpk1, hits give low values 1.01 | locus YJL166W, strain qcr8, hits give low values 1.01 | locus YJL168C, strain set2, hits give low values 0.992 | locus YJL187C, strain SWE1 (second series), hits give low values 0.97 | locus YJL187C, strain SWE1, hits give low values 1.02 | locus YJR043C, strain POL32, hits give low values 1.01 | locus YJR066W, strain TOR1, hits give low values 0.977
